Source: PubChem BioAssay (Tox21)
Results filed as inconclusive are left out. Where a call stands in place of a potency, no number is given. The source made the active and inactive calls. Calls follow the shape of the full dose curve.

biological target: Acetylcholinesterase (Homo sapiens) (UniProt P22303); experiment: Acetylcholinesterase (AChE) small molecule antagonists: fluorescence cell-based qHTS assay (AID 1347398); settings: SH-SY5Y cells; Potency: AChE activity; outcome: AChE activity; series mostly up to 115 µM; also: nearly all actives have a fitted effect of over 50% in size
Sequence (P22303 whole entry, looked up): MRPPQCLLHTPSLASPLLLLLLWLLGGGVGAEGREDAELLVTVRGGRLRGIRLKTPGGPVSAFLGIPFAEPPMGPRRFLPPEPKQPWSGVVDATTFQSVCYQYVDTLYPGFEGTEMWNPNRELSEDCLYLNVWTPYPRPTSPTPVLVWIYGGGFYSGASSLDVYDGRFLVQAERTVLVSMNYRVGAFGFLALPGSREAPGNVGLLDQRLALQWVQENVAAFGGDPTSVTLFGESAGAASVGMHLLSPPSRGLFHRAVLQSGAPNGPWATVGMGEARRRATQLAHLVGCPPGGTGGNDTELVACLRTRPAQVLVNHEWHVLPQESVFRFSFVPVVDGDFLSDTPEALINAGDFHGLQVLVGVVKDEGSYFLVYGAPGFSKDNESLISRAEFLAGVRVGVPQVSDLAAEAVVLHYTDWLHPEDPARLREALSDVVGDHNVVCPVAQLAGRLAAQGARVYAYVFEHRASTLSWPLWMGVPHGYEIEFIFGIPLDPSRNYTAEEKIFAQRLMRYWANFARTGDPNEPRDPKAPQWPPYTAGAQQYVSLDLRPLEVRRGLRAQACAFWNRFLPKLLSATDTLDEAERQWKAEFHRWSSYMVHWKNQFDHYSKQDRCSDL
Method in brief: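 Fluorimetric cell-based assay: intact SH-SY5Y cells, 30 min compound preincubation at 37 C, acetylthiocholine substrate with thiol probe Thiolite Green, 40 min RT development, fluorescence 490/520 nm.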

SMILES | Potency
Cc1cccc(C(=O)O)c1O | inactive
CCOCCOCCOCC | inactive
CC(C)=CC(=O)C=C(C)C | inactive
CNCCCC12CCC(c3ccccc31)c1ccccc12 | inactive
CC(=O)O[Si](C)(OC(C)=O)OC(C)=O | inactive
CC/C=C\CCOC(=O)c1ccccc1O | inactive
CC(C)(Oc1ccc(Cl)cc1)C(=O)O | inactive
CCOC(=O)CC(=O)OCC | inactive
CC1=CC(C)C(C=O)C(C)C1 (stereo not given) | inactive
Cc1ccccc1C(=O)Nc1ccc(C(=O)N2CCCC(N(C)C)c3ccccc32)cc1 (stereo not given) | inactive
C1=Cc2ccccc2C1 | inactive
CCOC(=O)C1=NOC(c2ccccc2)(c2ccccc2)C1 | inactive
CCCCCCc1ccc(-c2ccc(C#N)cc2)cc1 | inactive
CC/C=C\C/C=C\C/C=C\CCCCCCCC(=O)OCC | inactive
O=C(O)c1ccccc1Cl | inactive
Cc1ccc(C(C)C)cc2c(C)ccc1-2 | inactive
C=C(C)C(=O)OCCO | inactive
O=c1[nH][nH]c2ccccc12 | inactive
CC1CCC(C(C)CS)CC1S (stereo not given) | inactive
O=C1c2ccccc2C(=O)N1CCl | inactive

SMILES | Potency
Oc1ccccc1O | inactive
CCN1CN(CC)CN(CC)C1 | inactive
CC1=NN(c2ccc(S(=O)(=O)O)cc2)C(=O)C1 | inactive
CC/C=C(\C(=O)N[C@@H]1C(=O)N2C(C(=O)OCOC(=O)C(C)(C)C)=C(COC(N)=O)CS[C@H]12)c1csc(N)n1 | inactive
CCOc1ccc(OCC)c(Cl)c1 | inactive
CCCCCCCCCCO[C@@H]1O[C@H](CO)[C@@H](O)[C@H](O)[C@H]1O | inactive
CCN(CC)CCSC(=O)C(c1ccccc1)c1ccccc1 | inactive
O=[N+]([O-])c1cc[n+]([O-])cc1 | inactive
O=C(O)C(=O)O | inactive
CC(C#N)(CCC(=O)O)N=NC(C)(C#N)CCC(=O)O (stereo not given) | inactive
O=C(O)CCCCCCCCC(=O)O | inactive
CCN(CC)CC1CCCCN1CC(=O)N1c2ccccc2C(=O)Nc2cccnc21 (stereo not given) | inactive
CCc1occc(=O)c1O | inactive
O=[N+]([O-])c1ccc(O)cc1 | inactive
CCc1ncc(C)[nH]1 | inactive
Oc1cc2ccccc2cc1O | inactive
O=C(O)c1cc(O)c(O)c(O)c1 | inactive
CCOC(=O)/C=C\C(=O)OCC | inactive
C=C(C)c1cccc(C(C)(C)N=C=O)c1 | inactive
CCCCCCCCNC | inactive
